A number with no mark means an inactive call. A call without a number means that no potency is given here. Active and inactive are the calls of the source. Calls follow the shape of the full dose curve.

The target in the assay is Estrogen receptor (Homo sapiens) (UniProt P03372). Put plainly: qHTS assay to identify small molecule agonists of the estrogen receptor alpha (ER-alpha) signaling pathway in the presence of an antagonist (AID 1259383). Also: top concentration of the series differs between compounds; nearly all actives have a fitted effect of over 15% in size. Conditions: VM7Luc4E2 cells, ERE-luciferase, +ICI-182,780, 22 h; series mostly up to 92.4 µM. The source says: National Center for Advancing Translational Sciences [NCATS] NIH Chemical Genomics Center [NCGC] U.S. Environmental Protection Agency [EPA] National Institutes of Environmental Health Sciences [NIEHS] National Toxicology Program [NTP] Assay overview: Estrogen receptor (ER), a member of nuclear hormone receptor plays an important role in development, metabolic homeostasis and reproduction. Two subtypes of ER, ER-alpha and ER-beta, have similar expression patterns with some uniqueness in both types. Endocrine disrupting chemicals (EDCs) and their interactions with steroid hormone receptors like ER causes disruption of normal endocrine function. Therefore, it is important to understand the effect of environmental chemicals in ER signaling pathway. For identifying ER agonists, VM7Luc4E2 cell line has been used in the current assay. VM7Luc4E2 cell line (provided by Denison MS, University of California) endogenously expresses full-length ER-alpha and is stably transfected with a plasmid containing four estrogen responsive elements (ERE) upstream of a luciferase reporter gene. This current screening for measuring luciferase reporter gene activity using VM7Luc4E2 cells against Tox21 10K library collection is a confirmation study on agonist mode screening in presence of ER-antagonist (ICI-182,780) at 10.0nM final concentration.
Chain of Estrogen receptor (Homo sapiens) (P03372 whole entry, looked up): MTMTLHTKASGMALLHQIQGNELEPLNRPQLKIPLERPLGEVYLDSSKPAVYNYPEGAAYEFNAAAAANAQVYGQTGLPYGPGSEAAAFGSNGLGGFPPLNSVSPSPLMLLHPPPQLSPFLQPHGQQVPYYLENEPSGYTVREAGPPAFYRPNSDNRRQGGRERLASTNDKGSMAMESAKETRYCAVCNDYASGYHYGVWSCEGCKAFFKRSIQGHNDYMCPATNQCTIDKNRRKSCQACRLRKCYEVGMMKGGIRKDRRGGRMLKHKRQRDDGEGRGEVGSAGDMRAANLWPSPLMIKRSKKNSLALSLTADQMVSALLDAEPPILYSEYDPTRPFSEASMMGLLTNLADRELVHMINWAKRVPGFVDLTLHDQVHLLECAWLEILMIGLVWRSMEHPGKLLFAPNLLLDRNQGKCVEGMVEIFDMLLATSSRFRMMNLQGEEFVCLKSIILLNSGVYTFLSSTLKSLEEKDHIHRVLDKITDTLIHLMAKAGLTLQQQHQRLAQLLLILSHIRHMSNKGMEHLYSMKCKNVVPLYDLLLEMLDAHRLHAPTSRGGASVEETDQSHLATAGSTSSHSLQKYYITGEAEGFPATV
Assay Protocol Summary: VM7Luc4E2 cells were cultured in phenol red free assay medium containing 10% charcoal stripped FBS for 5 days prior to the assay. The cells were dispensed at 4,000 cells in 4uL of assay medium per well into white wall/solid-bottom 1536-well plates (Corning Life Sciences, Corning, NY) using a Multidrop Combi (Thermo Fisher Scientific Inc., Waltham, MA) dispenser. After the assay plates were incubated at 37C and 5% CO2 for 24hr, 1uL of 10.0nM (final concentration) ICI-182,780 or assay buffer was added using two separate tips of Flying Reagent Dispenser (FRD, Aurora Discovery, San Diego, CA). Then 23nL of compounds dissolved in DMSO at 15 concentrations and positive controls or DMSO only was transferred to the assay plates by a Pintool station (Wako, San Diego, CA). The assay plates were incubated at 37C and 5% CO2 for 22hr. For luciferase read, 4uL/well ONE-Glo reagent (Promega Corporation, Madison, WI) was added to each well using FRD and after 30min incubation at room temperature, luminescence signal was measured on ViewLux plate reader (PerkinElmer, Shelton, CT).
On the technique in general: In qHTS, concentration-response curves come from the screen itself.
With `Cn1cccc1`, the Potency entry was “inactive”.

With `O=C(c1ccccc1)c1cc(Cl)ccc1O`, the Potency entry is “inactive”.

As for `COc1ccc2sc(C(=O)Nc3nnn[nH]3)c(OC(C)C)c2c1`, the Potency entry was “inactive”.

Regarding `CCOC(=O)COc1ccc(C)cc1`, the Potency result is “inactive”.

Consider `Cc1cc(C)c(C=O)c(C)c1`, for which the Potency result was “inactive”.

Take `C=C(C)CCCC`: the Potency entry was “inactive”.

On to `C=C/C=C/C=C/CCCCC`, for which the activation is -1.21% [at 19 µM].

For the molecule `CC(C)(C)c1n[nH]c(=O)n(N)c1=O`, the Potency result was “inactive”.

Turning to `O=C1Nc2ccc(Cl)cc2[C@@](C#CC2CC2)(C(F)(F)F)O1`, the Potency result was “inactive”.

Take `COc1nccnc1CC(C)C`: the Potency result is “inactive”.

`OCCCc1cccnc1`: the Potency result was “inactive”.

With `CC(COC(=O)c1ccccc1)OC(=O)c1ccccc1` (stereo not given), the Potency entry is “inactive”.

Regarding `C/C=C/C(=O)C1=C(C)CCCC1(C)C`, the Potency entry is “inactive”.

Turning to `C(=C/c1ccccc1)/c1ccccc1`, the Potency entry was “inactive”.

As to `C=CC/C=C/C/C=C/C/C=C/C`, the Potency result is “inactive”.

In the case of `CCCC(CC)CCCCCCCN` (stereo not given), the Potency entry was “inactive”.

Regarding `CCOC(OCC)C(=O)c1ccccc1`, the Potency result is “inactive”.

With `O=S(=O)(O)CCCN1CCOCC1`, the Potency entry was “inactive”.

For the molecule `c1ccc(Nc2cccc3ccccc23)cc1`, the Potency entry was “inactive”.

In the case of `Cc1cc2c(C(C)C)c(O)c(O)c(C=O)c2c(O)c1-c1c(C)cc2c(C(C)C)c(O)c(O)c(C=O)c2c1O`, the Potency result is “inactive”.

Consider `CC(C)N=C(N)/N=C(\N)Nc1ccc(Cl)cc1`, for which the Potency entry was “inactive”.

On to `Cc1oc(-c2ccccc2)nc1CCOc1ccc(C[C@H](Nc2ccccc2C(=O)c2ccccc2)C(=O)O)cc1`, for which the Potency result is “inactive”.

For the molecule `Clc1ccc(C(Cn2ccnc2)OCc2c(Cl)cccc2Cl)c(Cl)c1` (stereo not given), the Potency entry is “inactive”.

For the molecule `CC1CCCCN1CCCOC(=O)c1ccc(OC2CCCCC2)cc1` (stereo not given), the Potency result was “inactive”.

On to `OCCN1CN(CCO)CN(CCO)C1`, for which the Potency result was “inactive”.

Regarding `Cc1cn[nH]c1`, the Potency result is “inactive”.

Consider `COc1ccccc1C=O`, for which the Potency entry is “inactive”.

Take `CC1(C)C(=O)N(CO)C(=O)N1CO`: the Potency entry is “inactive”.

As for `CN(C)CCN1CCOCC1`, the Potency result was “inactive”.

As for `C[C@@]12C(=O)OC(=O)[C@]1(C)C1CCC2O1`, the Potency result was “inactive”.

For `CCCCCCOc1cc(C)c(O)c(C)c1C`, the Potency entry was “inactive”.

For the molecule `CO[C@H]1C=CO[C@@]2(C)Oc3c(C)c(O)c4c(O)c(cc(O)c4c3C2=O)NC(=O)/C(C)=C\C=C/[C@H](C)[C@H](O)[C@@H](C)[C@@H](O)[C@@H](C)[C@H](OC(C)=O)[C@@H]1C`, the Potency result is “inactive”.

For the molecule `CC1=CCC(=O)O1`, the Potency result was “inactive”.

Regarding `CCCCN(C)C`, the Potency entry is “inactive”.

`O=C(Nc1ccc(Cl)cc1)Nc1ccc(Cl)c(C(F)(F)F)c1`: the Potency result was “inactive”.

Regarding `CCc1cccc(CC)c1NC(=O)C(=O)O`, the Potency result was “inactive”.

Take `Cc1ccc(CCn2c3c(c4cc(Cl)ccc42)CN(C)CC3)cn1`: the Potency entry was “inactive”.

For the molecule `CC(=O)c1ccccc1N`, the Potency result is “inactive”.

With `S=C(SSSSSSC(=S)N1CCCCC1)N1CCCCC1`, the activation is 7.24% [at 19 µM].

`CCOCOCC`: the Potency entry was “inactive”.

Values taken from PubChem BioAssay (Tox21).
